Coupling enz = counter-screen for Giardia aldolase inhibitors: coupling enzyme system; coupling enzyme system counterscreen, AmpLite Red fluorescence; activity change, negative = inhibition, % at 58.2 µM, hits read low; 290,000 compounds, 0.67% hits; AID 2472; in the data active = activity change below about -30%
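Fluorescence at 525 nm excitation and 598 nm emission measured inhibition of the coupled detection system without aldolase. Compounds (at 57.5 uM final) were preincubated 10 min at room temperature with coupling enzyme reagent before a 20 min substrate/AmpLite Red step.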
KDM4E inh = JMJD2E (human) inhibition. JMJD2E catalytic domain, FDH-coupled NADH fluorescence (FDH is formaldehyde dehydrogenase). Potency, µM (series often up to 57.1 µM), for inactives: top-dose activity change, negative = inhibition, actives largely listed as inhibitors. 230,000 compounds, 1.6% hits. AID 2147; active = well fitted inhibition curve with a large enough effect, not every such curve was filed as active; inconclusive = small, poorly fitted or top-dose-only effect, or another doubt; inactive = no such curve, though single readings can be large or run the other way;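 note: potency is the fitted concentration of half-maximal effect; 0% = wells with enzyme and -100% = buffer wells without enzyme; nearly all actives have a fitted effect of over 50% in size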
Target sequence (B2RXH2 1-337 limits assumed): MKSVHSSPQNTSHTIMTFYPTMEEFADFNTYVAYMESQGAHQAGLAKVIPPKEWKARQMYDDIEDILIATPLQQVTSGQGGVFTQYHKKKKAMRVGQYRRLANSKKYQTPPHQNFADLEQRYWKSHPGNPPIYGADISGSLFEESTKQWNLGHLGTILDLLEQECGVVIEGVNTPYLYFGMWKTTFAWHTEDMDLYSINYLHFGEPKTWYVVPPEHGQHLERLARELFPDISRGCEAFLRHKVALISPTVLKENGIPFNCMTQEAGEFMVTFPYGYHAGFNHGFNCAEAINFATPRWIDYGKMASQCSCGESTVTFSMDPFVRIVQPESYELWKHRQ
Tau fluor counter = counter-screen for tau fibril formation inhibitors; tau K18 P301L Alexa594 fluorescence, heparin fibrillization; 280,000 compounds, 0.93% hits; Potency, µM (doses to about 57.7 µM), inactives show at the highest dose activity change, negative = decrease; note: potency is the fitted concentration of half-maximal effect; nearly all actives have a fitted effect of over 55% in size
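Human K18 P301L tau (15 uM unlabeled plus 0.24 uM Alexa 594-labeled, final) in 100 mM sodium acetate pH 7 was mixed with compound and 20 uM heparin and incubated 6 hr at 37 C.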
Tau fibril FP = tau fibrillization inhibition (FP); K18 P301L tau heparin fibrillization, Alexa594 FP, 6 h; 280,000 compounds, 0.39% hits; P10636; Potency, µM (doses to about 57.7 µM), without a hit: top-dose activity, negative = inhibition, hits mostly inhibitors; note: potency is the fitted concentration of half-maximal effect; nearly all actives have a fitted effect of over 55% in size
Target sequence (P10636 561-689 P618L limits assumed): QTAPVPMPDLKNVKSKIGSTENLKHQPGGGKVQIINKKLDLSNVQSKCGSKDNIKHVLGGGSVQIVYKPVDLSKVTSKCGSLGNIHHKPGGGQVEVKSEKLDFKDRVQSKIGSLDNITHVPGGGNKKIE
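Quantitative HTS format: compounds meet 15 uM recombinant K18 P301L tau and Alexa 594-tau tracer in 100 mM sodium acetate pH 7; 20 uM heparin triggers fibrillization at 37 C over 6 hr; FP gives the signal.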
Tau fibril ThT = tau fibrillization inhibition (ThT binding) | 270,000 compounds, 2.1% hits | recombinant tau K18 P301L (four-repeat tau fragment), heparin-induced fibrillization, ThT fluorescence | Potency, µM (highest dose often 57.4 µM), without a hit: at the highest dose activity, negative = inhibition, hits mostly inhibitors | AID 1460 | P10636; note: potency is the fitted concentration of half-maximal effect; nearly all actives have a fitted effect of over 55% in size
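Tau K18 P301L fragment (15 uM unlabeled plus 0.24 uM Alexa 594-labeled) in 100 mM sodium acetate pH 7 with compound, fibrillization induced by 20 uM heparin for 6 hr at 37 C. Thioflavin T (30 uM) added, fluorescence read after 1 hr (ex 450, em 510 nm).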
Sfp PPTase inh = blocks B. subtilis Sfp PPTase activity | 310,000 compounds, 3.5% hits | Biochemical Sfp PPTase activity, qHTS | Q9F4F7 | Potency, µM, for the others: largest response in the series, negative = inhibition, usual class: inhibitors | AID 1490;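 note: the enzyme is Sfp with the accession as filed and its product quenches rhodamine fluorescence; potency is the fitted concentration of half-maximal effect; 0% = enzyme reaction without inhibitor and -100% = no enzyme wells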
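Fluorescence-quenching assay with 15 nM Sfp, 5 uM rhodamine-CoA and 12.5 uM BHQ-2-labelled ybbR peptide in pH 7.6 Hepes/MgCl2 buffer. Enzyme was pre-incubated with compound for 15 min at room temperature. Rate was taken from the 30-min fluorescence change (525/598 nm).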
* hit, by the source's call; ? = inconclusive; nt = no result given; ! = not confirmed by another sample; [ ] = another dose, or the depositor's remark. Shown are actives, neighbours in structure and some others; about 5.3% of the full set was active somewhere. Unless noted, calls come from the whole dose curve; as a rule, active = well fitted curve in the direction sought with a large enough effect; inconclusive = small, poorly fitted or top-dose-only effect, or another doubt; inactive = no such curve, though single readings can be large; an effect the other way counts as inactive or inconclusive. Unless noted, % is set by controls: 0 for no effect and ±100 for the full control effect.

SMILES | Coupling enz | KDM4E inh | Tau fluor counter | Tau fibril FP | Tau fibril ThT | Sfp PPTase inh
COc1ccc(C2NC(=O)N(C)C3=C2C(=O)N(c2cccc(Cl)c2)C3)cc1 (centres undefined) | nt | nt | -24% | -1% | -3% | nt
CC(C)CCn1c(SCc2ccc(Cl)cc2)nc2c1c(=O)[nH]c(=O)n2C | 2 | -2% | -8% | -6% | ? | 45µM*
Cc1ccc(NS(=O)(=O)c2cc([N+](=O)[O-])ccc2NNC(=S)Nc2cc(C)ccc2C)c(C)c1 | -5 | -5% | 13µM*[quencher] | 4% | ? | -72%
COC(=O)c1sc2cccc(F)c2c1S(=O)(=O)NCc1ccc(Cl)cc1 | nt | nt | -20% | -16% | -3% | nt
CC(=O)OC1=C(C#N)Cn2ccc3cccc1c32 | -41* | ? | 2% | 2% | -6% | -2%
COC(=O)[C@@H]1[C@@H](C)N(CCc2cc(OC)c(OC)c(OC)c2)C(=O)N[C@H]1c1ccccc1 | 2 | 2%[11.4 µM] | 4%[11.6 µM] | -6%[11.6 µM] | 11%[11.5 µM] | -14%
CC(C)N(Cc1nc(-c2ccc(Cl)cc2)no1)C(=O)c1ccco1 | nt | nt | -15% | -2% | -4% | nt
O=S1(=O)C2CC3OC2(CC3c2ccc(F)cc2)CN1Cc1ccc(Cl)cc1 (centres undefined) | -2 | nt | nt | nt | nt | 17%
Cc1n[nH]c(=O)nc1NCc1ccco1 | 2 | -7% | -2% | 8% | -12% | -19%
Cc1c(Cl)cccc1NC(=S)Nc1ccc2[nH]c(=O)[nH]c2c1 | -8 | -1% | ? | 1% | ? | 56µM*
COc1ccccc1NC(=O)Nc1ccc(-n2ccc(C(F)(F)F)n2)cc1 | -13 | ? | 14µM*[quencher] | ? | ? | 8%
C/C(=N\NC(=O)CCCCCNC(=O)c1ccccc1)c1ccccc1O | 0 | ? | -8% | -8% | -10% | 30%
Cc1ccc(CNC(=O)c2cc3c(=O)n4cccc(C)c4nc3s2)cc1 | nt | nt | -10% | -10% | 0% | nt
CCOC(=O)C1CCN(C2=C(NS(=O)(=O)c3ccc(Br)cc3)C(=O)c3ccccc3C2=O)CC1 | -33* | nt | nt | nt | nt | 15%
CC(=O)Nc1ccc(N(C(=O)CNC(=O)c2ccco2)C(C(=O)NCc2ccco2)c2ccccc2)cc1 (centres undefined) | -1 | 7% | 0% | 2% | nt | 13%
NC(N)=N/N=C/c1ccc(OCc2ccccc2Cl)cc1 | -2 | -8% | ? | -2% | 5% | 50µM*
Cc1ccc(N2C(=O)[C@@H]3C(c4cccnc4)=NO[C@@H]3C2=O)cc1 | 2 | ? | -8% | 10% | -15% | 50µM*
CCOc1ccccc1NC(=S)Nn1cnnc1 | nt | nt | nt | nt | nt | 7.1µM*
COc1ccc(NCC(=O)Nc2ccc(C#N)cc2)cc1Cl | 4 | 5% | 14µM*[quencher] | ? | ? | 3%
N#C/C(=C\c1ccc(-c2cccc([N+](=O)[O-])c2)o1)C(=O)Nc1nc(-c2cccs2)cs1 | 0 | 1% | ? | 15% | 2µM* | -5%
Oc1c(C=NCc2ccccc2)sc2ccccc12 | -2 | -8% | -6% | 4% | ? | 10%
COc1ccc(-n2ncc(C(=O)N3CCN(c4ncccn4)CC3)c2C2CCN(C(=O)OC(C)(C)C)CC2)cc1 | nt | nt | 0% | 4% | 2% | nt
CN1C(=S)SC(C)(NO)C1(C)C (centres undefined) | 5 | -2% | -3% | -9% | -2% | 56µM*
COc1cc(-c2nc3n(n2)C(c2ccc(F)cc2)C(C(N)=O)=C(C)N3)cc(OC)c1OC (centres undefined) | nt | nt | -7% | -2% | -11% | nt
COc1ccc(Cn2c(O)cc(=O)[nH]c2=O)cc1 | 11 | -29% | -13% | -15% | ? | 45µM*
C[n+]1cc2c3c(ccc2c2ccc4cc5c(cc4c21)OCO5)OCO3 | -43*! | ? | 18µM*[quencher] | ? | 28µM* | 8.9µM*!
O=C(Cn1ncc2c3ccccc3n(Cc3cccc(Cl)c3)c2c1=O)NC1CCCCCC1 | nt | nt | -10% | 3% | -17% | nt
CN=c1scc(-c2ccccc2F)n1/N=C/c1ccc[nH]1 | -1 | -8% | ? | 8% | ? | -7%
O=C1C(=C2SCCCS2)CC/C1=C\c1ccc(F)cc1 | -1 | 4% | -3% | -5% | 1.1µM* | 25%
